Experimental data: PubChem BioAssay AID1159580 (chemical genetic matrix, 2015)
“And” between values parts separate entries of the source, which are not always exact repeats. Equal values may be shown once. In all, about 5,500 compounds went through this assay and about 2,000 (36%) were called active. Another 18% or so got no clear call; they are omitted. Rule as the data show it: active = normalized growth mostly below about 0.91 (no sharp cut-off); inconclusive = no clear call, values can overlap the other calls; inactive = mostly above about 0.92. The list shows a part of the results.

Test: chemical genetic growth profiling, strain panel (AID 1159580);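 also: tested at 20 µM; growth read once vehicle control cultures reached saturation at 30 °C; 1 = growth at the plate median or of vehicle wells; lower values mean less growth of the strain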
Conditions: S. cerevisiae deletion strains, growth OD

Measured: normalized growth

NC(N)=NCCN1CCCCCCC1
inactive: locus YAL013W, strain DEP1, hits give low values 1 | locus YAL021C, strain ccr4, hits give low values 1.02 | locus YAL026C, strain drs2, hits give low values 1.02 | locus YAL030W, strain snc1, hits give low values 1.03 | locus YBL061C, strain skt5, hits give low values 1.03 | locus YBR009C, strain hhf1, hits give low values 1.03 | locus YBR021W, strain FUR4, hits give low values 1.01 | locus YBR023C, strain chs3, hits give low values 1.03 | locus YBR171W, strain sec66, hits give low values 1.06 | locus YBR229C, strain ROT2, hits give low values 1 | locus YBR231C, strain swc5, hits give low values 0.999 | locus YBR279W, strain paf1, hits give low values 1.02 | locus YCL011C, strain gbp2, hits give low values 1.04 | locus YCL016C, strain dcc1, hits give low values 1.02 | locus YCL029C, strain bik1, hits give low values 1.01 | locus YCL061C, strain MRC1, hits give low values 1.03 | locus YCL069W, strain vba3, hits give low values 1.03 | locus YCR088W, strain abp1, hits give low values 1.03 | locus YDL005C, strain med2, hits give low values 1.04 | locus YDL035C, strain GPR1, hits give low values 1.01 | locus YDL040C, strain nat1, hits give low values 1.02 | locus YDL074C, strain BRE1, hits give low values 1.01 | locus YDL101C, strain DUN1, hits give low values 1 | locus YDL185W, strain tfp1, hits give low values 1.01 | locus YDL192W, strain arf1, hits give low values 1.03 | locus YDR001C, strain nth1, hits give low values 1.02 | locus YDR069C, strain doa4, hits give low values 1.02 | locus YDR101C, strain arx1, hits give low values 1.01 | locus YDR137W, strain rgp1, hits give low values 1.04 | locus YDR159W, strain sac3, hits give low values 1.05 | locus YDR162C, strain NBP2, hits give low values 1 | locus YDR195W, strain ref2 1.01 | locus YDR297W, strain sur2, hits give low values 1.03 | locus YDR318W, strain mcm21, hits give low values 1.02 | locus YDR334W, strain swr1, hits give low values 1.03 | locus YDR335W, strain msn5, hits give low values 1.03 | locus YDR388W, hits give low values 1.02 | locus YDR392W, strain spt3, hits give low values 0.986 | locus YDR502C, strain sam2, hits give low values 1.01 | locus YEL003W, strain gim4, hits give low values 1.02 | locus YEL037C, strain rad23, hits give low values 1.03 | locus YEL061C, strain CIN8 (second series), hits give low values 1.02 | locus YEL061C, strain CIN8, hits give low values 1.01 | locus YER015W, strain faa2, hits give low values 1.03 | locus YER016W, strain bim1, hits give low values 1.02 | locus YER110C, hits give low values 1.03 | locus YER111C, strain swi4, hits give low values 1.03 | locus YER155C, strain BEM2 (second series), hits give low values 1 | locus YER155C, strain BEM2, hits give low values 0.998 | locus YER167W, strain BCK2, hits give low values 1 | locus YFR010W, strain ubp6, hits give low values 1.03 | locus YGL078C, strain dbp3, hits give low values 1.04 | locus YGL086W, strain mad1, hits give low values 1 | locus YGL167C, strain pmr1, hits give low values 1.05 | locus YGL173C, strain kem1, hits give low values 1.03 | locus YGL227W, strain vid30, hits give low values 1.03 | locus YGL240W, strain doc1, hits give low values 1.02 | locus YGL248W, strain PDE1, hits give low values 1.01 | locus YGL253W, strain hxk2, hits give low values 1.02 | locus YGR078C, strain PAC10, hits give low values 1 | locus YGR135W, strain pre9, hits give low values 1.02 | locus YGR252W, strain gcn5, hits give low values 0.994 | locus YHR013C, strain ard1, hits give low values 1.05 | locus YHR027C, strain rpn1, hits give low values 1.03 | locus YHR030C, strain SLT2, hits give low values 1.01 and 0.977 | locus YHR079C, strain IRE1 (second series), hits give low values 1.02 | locus YHR079C, strain IRE1, hits give low values 0.983 | locus YHR094C, strain hxt1, hits give low values 1.02 | locus YHR129C, strain ARP1, hits give low values 1 | locus YHR142W, strain chs7, hits give low values 1.05 | locus YHR200W, strain rpn10, hits give low values 1.03 | locus YIL066C, strain RNR3, hits give low values 1.01 | locus YIL073C, strain SPO22, hits give low values 1.04 | locus YIL125W, strain kgd1, hits give low values 1.02 | locus YIR030C, strain dcg1, hits give low values 1.02 | locus YJL092W, strain hpr5, hits give low values 1.03 | locus YJL095W, strain BCK1 (second series), hits give low values 1.02 | locus YJL095W, strain BCK1, hits give low values 1.01 and 0.982 | locus YJL115W, strain asf1, hits give low values 1.03 | locus YJL129C, strain trk1, hits give low values 1.06 | locus YJL134W, strain LCB3, hits give low values 1 | locus YJL154C, strain vps35, hits give low values 1.01 | locus YJL164C, strain tpk1, hits give low values 1.04 | locus YJL166W, strain qcr8, hits give low values 1.04 | locus YJL168C, strain set2, hits give low values 1.03 | locus YJL187C, strain SWE1 (second series), hits give low values 1.01 | locus YJL187C, strain SWE1, hits give low values 1.04
